Results published in PubChem BioAssay (NCATS).
Several values for one entry are separate records, joined by “and”; a condition that tells them apart may be missing. Identical values can stand only once. Records with an inconclusive call do not appear. Activity calls are given as the source filed them. Unless noted, calls come from the whole dose curve; as a rule, active = well fitted curve in the direction sought with a large enough effect; inconclusive = small, poorly fitted or top-dose-only effect, or another doubt; inactive = no such curve, though single readings can be large; an effect the other way counts as inactive or inconclusive.

Legend:
[1] = qHTS assay for small molecule disruptors of the mitochondrial membrane potential - 1 hr assay (AID 651754; calls by dose curve; note: % is set by controls: 0 for no effect and ±100 for the full control effect; nearly all actives have a fitted effect of over 35% in size)
Summary of the method: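 Loss of mitochondrial potential shifts the cationic dye from red mitochondrial aggregates to green cytoplasmic monomers. Cells (HepG2) are treated with compound for 1 hr before a 30 min dye incubation at 37C.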

[2] = qHTS assay for small molecule disruptors of the mitochondrial membrane potential - 5 hr assay (AID 651755; calls by dose curve; note: % is set by controls: 0 for no effect and ±100 for the full control effect; nearly all actives have a fitted effect of over 40% in size)
Summary of the method: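 Read-out: ratiometric Mito-MPS fluorescence, green monomer (ex 490/em 535) vs red mitochondrial aggregate (ex 540/em 590). HepG2 cells treated 5 hr at 37C before 30 min dye loading.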

[3] = target: Tumor necrosis factor (Homo sapiens) (UniProt P01375); experiment: qHTS assay to identify small molecules that stimulate Tumor Necrosis Factor-alpha (TNF-alpha) secretion (AID 651757; active = well fitted curve in the direction sought with a large enough effect in the signal ratio; the % refers to the signal ratio; note: 0% is about no effect)
Chain of Tumor necrosis factor (Homo sapiens) (P01375 whole entry, looked up): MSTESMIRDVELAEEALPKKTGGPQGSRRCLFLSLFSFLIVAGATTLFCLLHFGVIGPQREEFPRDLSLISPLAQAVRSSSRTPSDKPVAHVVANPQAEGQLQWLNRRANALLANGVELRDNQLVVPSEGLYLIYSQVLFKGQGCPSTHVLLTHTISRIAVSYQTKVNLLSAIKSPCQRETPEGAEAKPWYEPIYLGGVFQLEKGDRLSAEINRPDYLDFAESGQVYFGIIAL
Summary of the method: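 Human monocytic THP-1 cells are plated, treated with compound and held at 37 C for 17 hrs. Labeled anti-TNF-alpha antibody mixture is then added; after 3 hr at room temperature, TR-FRET signal reports secreted TNF-alpha.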

[4] = qHTS assay for environmental chemicals that activate the Aryl hydrocarbon Receptor (AhR) signaling pathway (AID 651777); details: 1A2-DRE human hepatoma cells, luciferase, 24 h; activation: hits give high values; note: % of control where 0% means no effect; nearly all actives have a fitted effect of over 15% in size
Summary of the method: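 Concentration–response screening used 1,200 1A2-DRE cells per well, 24 hr compound exposure (37 C, 5% CO2), and One-Glo luminescence as the AhR-driven CYP1A2 reporter signal.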

[5] = target: Peroxisome proliferator-activated receptor alpha (Homo sapiens) (UniProt Q07869); experiment: qHTS assay for small molecule agonists of the peroxisome proliferator-activated receptor alpha (PPARalpha) signaling pathway (AID 651778); details: PathHunter PPARalpha complementation, chemiluminescence, 6 h; hits give high values; note: % of control where 0% means no effect
Chain of Peroxisome proliferator-activated receptor alpha (Homo sapiens) (Q07869 whole entry, looked up, the tested form may be a part): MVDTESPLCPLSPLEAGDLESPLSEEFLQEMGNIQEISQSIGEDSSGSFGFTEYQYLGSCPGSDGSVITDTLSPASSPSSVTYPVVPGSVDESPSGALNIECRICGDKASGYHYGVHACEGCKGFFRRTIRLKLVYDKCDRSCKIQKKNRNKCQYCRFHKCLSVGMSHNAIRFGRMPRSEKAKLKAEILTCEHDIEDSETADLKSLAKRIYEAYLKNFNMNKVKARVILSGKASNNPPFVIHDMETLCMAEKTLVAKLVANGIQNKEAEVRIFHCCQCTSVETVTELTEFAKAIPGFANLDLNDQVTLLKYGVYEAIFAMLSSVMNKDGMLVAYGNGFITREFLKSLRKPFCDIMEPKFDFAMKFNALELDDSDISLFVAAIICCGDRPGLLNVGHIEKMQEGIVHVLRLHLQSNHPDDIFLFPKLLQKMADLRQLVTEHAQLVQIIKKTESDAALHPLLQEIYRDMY
Summary of the method: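 Enzyme-fragment complementation assay in which ligand-bound PPARalpha translocates and forms an active enzyme that generates chemiluminescence. Cells were plated overnight, exposed to compound for 6 hr at 37 C, and then given detection reagent for 60 min at room temperature.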

[6] = target: Nuclear receptor ROR-gamma (Homo sapiens) (UniProt P51449); experiment: qHTS assay for small molecule antagonists of the retinoid-related orphan receptor gamma (ROR-gamma) signaling pathway (AID 651802);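 note: CHO cells with doxycycline-induced ROR-gamma expression; series mostly up to about 92 µM; % is set by controls: 0 for no effect and ±100 for the full control effect; nearly all actives have a fitted effect of over 60% in size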
Chain of Nuclear receptor ROR-gamma (Homo sapiens) (P51449 whole entry, looked up): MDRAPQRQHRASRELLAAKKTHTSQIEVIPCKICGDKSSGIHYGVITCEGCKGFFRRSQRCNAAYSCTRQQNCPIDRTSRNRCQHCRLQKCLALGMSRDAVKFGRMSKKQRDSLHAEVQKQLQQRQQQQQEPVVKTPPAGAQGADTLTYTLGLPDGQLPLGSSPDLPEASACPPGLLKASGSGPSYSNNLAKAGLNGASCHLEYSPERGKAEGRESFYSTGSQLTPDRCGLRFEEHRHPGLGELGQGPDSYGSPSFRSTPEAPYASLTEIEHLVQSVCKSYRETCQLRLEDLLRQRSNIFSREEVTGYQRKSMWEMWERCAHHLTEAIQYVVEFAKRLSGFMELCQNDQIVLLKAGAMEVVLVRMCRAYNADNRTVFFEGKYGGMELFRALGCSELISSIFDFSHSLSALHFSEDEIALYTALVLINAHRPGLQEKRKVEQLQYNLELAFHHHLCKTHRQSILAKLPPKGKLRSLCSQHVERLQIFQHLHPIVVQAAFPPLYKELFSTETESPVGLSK
Summary of the method: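 Steps: cells dispensed; compound or DMSO transferred by pin tool; doxycycline added to induce the ROR response element-driven luciferase; plates held 16hr at 37C; ONE-Glo added and luminescence measured.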

[7] = qHTS assay for small molecule agonists of the antioxidant response element (ARE) signaling pathway measured by Nrf2-dependant transcriptional activity (AID 720636; active = well fitted curve in the direction sought with a large enough effect in the repeat runs; an effect the other way counts as inactive or inconclusive;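 note: HepG2 cells with an ARE-driven luciferase reporter; % of control where 0% means no effect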)
Summary of the method: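 Attachment 6 hr at 37 C, then compound versus DMSO vehicle for 16 hr in ARE-luc HepG2 cells (1% dialyzed FBS); luminescence recorded 30 min after ONE-Glo addition at room temperature.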

[8] = qHTS assay for small molecule antagonists of the retinoid-related orphan receptor gamma (ROR-gamma) signaling pathway - cell viability counter screen (AID 720652; active = well fitted curve in the direction sought with a large enough effect in the repeat runs; an effect the other way counts as inactive or inconclusive;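 note: CHO reporter cells with doxycycline-induced ROR-gamma expression; series mostly up to about 92 µM; compound exposure lasted 16 hr before ATP read; % is set by controls: 0 for no effect and ±100 for the full control effect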)
Summary of the method: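 Steps: seed CHO cells bearing TET-inducible ROR and ROR response element-luciferase; rest 5 hr at 37 C; add compound, then doxycycline; incubate 16 hr; add CellTiter-Glo and read luminescence as ATP-based viability.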

[9] = qHTS assay for cell viability of the p53RE-bla HCT-116 cell line (AID 743292); note: % is set by controls: 0 for no effect and ±100 for the full control effect; nearly all actives have a fitted effect of over 55% in size
Summary of the method: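 Compound-exposed HCT-116 (p53RE-bla) cells, 4,000 per well, were kept 16 h at 37 C following a 5 h preincubation. Cell number was estimated from total ATP by CellTiter-Glo luminescence read after 30 min at room temperature.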

[10] = target: Nuclear receptor subfamily 1 group I member 2 (Rattus norvegicus) (UniProt Q9R1A7); experiment: qHTS assay for small molecule activators of the rat pregnane X receptor (rPXR) signaling pathway (AID 651751; call rule not given here; note: 0% is about no effect); details: rPXR reporter cells, luciferase (One-Glo), 24 h
Chain of Nuclear receptor subfamily 1 group I member 2 (Rattus norvegicus) (Q9R1A7 whole entry, looked up): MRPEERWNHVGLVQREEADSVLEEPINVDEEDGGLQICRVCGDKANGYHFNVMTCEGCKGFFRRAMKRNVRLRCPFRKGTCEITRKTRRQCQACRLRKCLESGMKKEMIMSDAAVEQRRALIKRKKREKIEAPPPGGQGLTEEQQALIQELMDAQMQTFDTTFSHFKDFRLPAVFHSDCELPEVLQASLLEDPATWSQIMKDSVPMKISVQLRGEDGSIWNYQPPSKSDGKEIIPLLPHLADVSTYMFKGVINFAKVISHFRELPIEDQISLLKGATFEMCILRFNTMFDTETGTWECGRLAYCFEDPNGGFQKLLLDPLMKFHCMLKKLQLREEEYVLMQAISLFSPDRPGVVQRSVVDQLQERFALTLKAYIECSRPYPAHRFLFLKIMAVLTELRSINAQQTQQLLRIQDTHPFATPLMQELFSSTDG

[11] = qHTS assay for small molecule activators of the human pregnane X receptor (PXR) signaling pathway (AID 720659; call rule not given here; note: 0% is about no effect)
[12] = qHTS assay for small molecule agonists of the antioxidant response element (ARE) signaling pathway measured by Nrf2-dependant transcriptional activity - cell viability counter screen (AID 720653; active = well fitted curve in the direction sought with a large enough effect in the repeat runs; an effect the other way counts as inactive or inconclusive; note: % is set by controls: 0 for no effect and ±100 for the full control effect); details: ARE-bla HepG2 viability, CellTiter-Glo ATP luminescence, 16 h; hits give low values
Summary of the method: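 ARE-bla HepG2 cells treated with compounds for 16 h at 37C; this counter screen measures viability as intracellular ATP by CellTiter-Glo luminescence after 30 min at room temperature.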

[13] = qHTS assay for cell viability of HEK293 cells (AID 743288); details: ATP luminescence (CellTiter-Glo), 18 h, hits give low values; note: % is set by controls: 0 for no effect and ±100 for the full control effect; nearly all actives have a fitted effect of over 50% in size
Summary of the method: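 Steps: plate 2,000 parental HEK293 cells per well; incubate ≥5 h, 37 C; add compounds in DMSO; incubate 18 h, 37 C; add CellTiter-Glo; wait 30 min at room temperature; read luminescence.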

NC(=O)NC(N)=O
inactive: Potency [1] | Potency [2] | Potency [3] | activation [4] 2.56% | max response [5] -2.74% | Potency [6] | outcome [7] | Potency [8] | Potency [9] | max response [10] -0.329% | outcome [11]

CC(=O)OCCC(C)C
inactive: Potency [1] | Potency [2] | Potency [3] | activation [4] 0.441% | Potency [6] | outcome [7] | Potency [8] | max response [12] -11% | max response [13] 3.44% | Potency [9] | max response [10] 8.07% | outcome [11]

Cc1c(C(=O)O)cccc1[N+](=O)[O-]
inactive: Potency [1] | Potency [2] | Potency [3] | max response [5] -0.685% | Potency [6] | outcome [7] | Potency [8] | max response [12] 17.9% | max response [13] 6.06% | Potency [9] | max response [10] 0.0854% | outcome [11]

C=CCCC
inactive: Potency [1] | Potency [2] | Potency [3] | max response [5] -5.85% | Potency [6] | outcome [7] | Potency [8] | max response [12] 3.55% | max response [13] -5.1% | Potency [9] | max response [10] 2.44% | outcome [11]

FB(F)F
inactive: Potency [1] | Potency [2] | Potency [3] | activation [4] -0.371% | max response [5] -1.82% | outcome [7] | Potency [8] | max response [12] 3.97% | max response [13] -1.64% | Potency [9] | max response [10] -0.777% | outcome [11]

CC=C(Cl)Cl
inactive: Potency [1] | Potency [2] | Potency [3] | max response [5] -5.05% | Potency [6] | outcome [7] | Potency [8] | max response [12] -6.27% | max response [13] 5.81% | Potency [9] | max response [10] -4.19% | outcome [11]

FC(F)(F)c1ccccc1Cl
inactive: Potency [1] | Potency [2] | Potency [3] | activation [4] -0.14% | max response [5] -1.82% | outcome [7] | Potency [8] | max response [12] -5.26% | max response [13] 10.1% | Potency [9] | max response [10] -1.61% | outcome [11]

Cc1cccc2cccnc12
inactive: Potency [1] | Potency [2] | Potency [3] | activation [4] -0.26% | Potency [6] | outcome [7] | Potency [8] | max response [12] -7.04% | max response [13] -0.0071% | Potency [9] | max response [10] -0.272% | outcome [11]

CCCOCC(C)O (stereo unspecified)
inactive: Potency [1] | Potency [2] | Potency [3] | max response [5] -5.25% | Potency [6] | outcome [7] | Potency [8] | max response [12] 8.24% | max response [13] 2.22% | Potency [9] | max response [10] -0.746% | outcome [11]

CC/C=C/C#N
inactive: Potency [1] | Potency [2] | Potency [3] | activation [4] -1.16% | max response [5] 9.19% | outcome [7] | Potency [8] | max response [13] 5.67% | Potency [9] | max response [10] 1.47% | outcome [11]

NCCCCCCN
inactive: Potency [1] | Potency [2] | Potency [3] | max response [5] -4.8% | Potency [6] | outcome [7] | Potency [8] | max response [12] -0.206% | max response [13] 10.3% | Potency [9] | max response [10] 2.77% | outcome [11]

O=C(O)CNC(=O)c1ccc([N+](=O)[O-])cc1
inactive: Potency [1] | Potency [2] | Potency [3] | activation [4] 0.908% | max response [5] -1.61% | outcome [7] | Potency [8] | max response [13] -4.53% | Potency [9] | max response [10] 1.39% | outcome [11]

O=C1OC(=O)c2c(Cl)c(Cl)c(Cl)c(Cl)c21
inactive: Potency [1] | Potency [2] | Potency [3] | activation [4] 0.646% and 1.03% | max response [5] 0.893% and -0.287% | Potency [6] | outcome [7] | Potency [8] | max response [13] 5.35% and -3.52% | Potency [9] | max response [10] 0.139% and -2.42% | outcome [11]

CC(C)(O)C(=O)O
inactive: Potency [1] | Potency [2] | Potency [3] | max response [5] 4.71% | Potency [6] | outcome [7] | Potency [8] | max response [12] 1.81% | max response [13] 1.23% | Potency [9] | max response [10] 0.872% | outcome [11]

CCc1ccccc1O
inactive: Potency [1] | Potency [2] | Potency [3] | activation [4] -0.147% | Potency [6] | outcome [7] | Potency [8] | max response [12] 4.85% | max response [13] -0.782% | Potency [9] | max response [10] -3.4% | outcome [11]

O=CNc1ccccc1
inactive: Potency [1] | Potency [2] | Potency [3] | activation [4] -0.556% | max response [5] -2.49% | Potency [6] | outcome [7] | Potency [8] | max response [13] -2.01% | Potency [9] | max response [10] 1.37% | outcome [11]

Nc1c(Cl)cc(Cl)cc1Cl
inactive: Potency [1] | Potency [2] | Potency [3] | activation [4] -0.694% | max response [5] -2.57% | outcome [7] | Potency [8] | max response [12] -2.36% | max response [13] -2.95% | Potency [9] | max response [10] -2.23% | outcome [11]

Cc1ccc2oc(=O)ccc2c1
inactive: Potency [1] | Potency [2] | Potency [3] | activation [4] 8.69% and -0.308% | Potency [8] | max response [12] -9.69% and -6.43% | max response [13] 2.42% and -2.56% | Potency [9] | max response [10] 9.5% and 1.03% | outcome [11]
